# Source: paper PMC5540273 (PLoS ONE, 2017)
# Tests used:
# Conditions in all cases: concentration: 1 μM,replicates: in singlicate; n = 1
# [1] = system: AAK1
# [2] = system: ABL1-nonphosphorylated
# [3] = system: ABL1-phosphorylated
# [4] = system: ABL2
# [5] = system: ACVR1B
# [6] = system: ACVR1
# [7] = system: ACVR2A
# [8] = system: ACVR2B
# [9] = system: ACVRL1
# [10] = system: T1, ADCK3
# T1 construct: gene CABC1
# [11] = system: ADCK4
# [12] = system: AKT1
# [13] = system: AKT2
# [14] = system: AKT3
# [15] = system: ALK
# [16] = system: T2, AMPK-alpha1
# T2 construct: gene PRKAA1
# [17] = system: T3, AMPK-alpha2
# T3 construct: gene PRKAA2
# [18] = system: ANKK1
# [19] = system: T4, ARK5
# T4 construct: gene NUAK1
# [20] = system: T5, ASK1
# T5 construct: gene MAP3K5
# 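Note: KINOMEscan kinase panel screen.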
Structure (SMILES),%Inh [1],%Inh [2],%Inh [3],%Inh [4],%Inh [5],%Inh [6],%Inh [7],%Inh [8],%Inh [9],%Inh [10],%Inh [11],%Inh [12],%Inh [13],%Inh [14],%Inh [15],%Inh [16],%Inh [17],%Inh [18],%Inh [19],%Inh [20]
COc1cccc(OC)c1C(=O)Nc1cccc(-c2nn3ccccc3c2-c2ccnc(Nc3cccc(F)c3)n2)c1 [GSK361065],0%,28%,18%,100%,15%,17%,7%,27%,7%,0%,0%,4%,0%,0%,0%,25%,4%,93.2%,0%,22%
C[C@@H](Oc1cc(-n2cnc3ccc(-c4ccncc4)cc32)sc1C(N)=O)c1ccccc1Cl [GSK483724],60%,0%,0%,21%,0%,32%,0%,0%,0%,52%,76%,41%,22%,0%,20%,8%,12%,17%,0%,10%
Cc1ccc(CC(=O)N2CCc3cc(-c4cn(C)c5ncnc(N)c45)ccc32)cc1 [GSK2634758],33%,42%,5%,24%,20%,0%,0%,0%,0%,6%,9%,0%,1%,30%,0%,0%,29%,23%,37%,3%
CN(c1cccc(CNc2nc(Nc3ccc4c(c3)CC(=O)N4)ncc2C(F)(F)F)c1)S(C)(=O)=O,51%,46%,3%,16%,0%,0%,0%,0%,0%,0%,29%,0%,0%,0%,41%,26%,5%,0%,99.3%,0%
COc1cccc(C2=C(Nc3cccc(Cl)c3)C(=O)NC2=O)c1 [SB-341556],0%,0%,21%,8%,0%,65%,0%,0%,0%,24%,0%,0%,0%,0%,32%,0%,0%,0%,0%,5%
CC(=O)c1c(-c2ccncc2)[nH]c(-c2ccncc2)c1C [GW493036],14%,0%,0%,7%,0%,7%,0%,17%,0%,4%,46%,0%,1%,28%,31%,13%,0%,3%,3%,17%
CCCC(=O)Nc1n[nH]c2ncccc12 [SB-601436],0%,24%,0%,0%,0%,5%,0%,0%,0%,0%,0%,0%,0%,2%,0%,0%,0%,13%,0%,0%
Cl.Nc1n[nH]c2cc(-c3ccccn3)ccc12 [GSK2189892],17%,0%,0%,0%,0%,10%,0%,6%,0%,11%,17%,0%,0%,0%,16%,0%,1%,0%,0%,0%
C[C@@H]1CCN(C(=O)N2CCCC2)C[C@@H]1N(C)c1ncnc2[nH]ccc12,31%,51%,9%,0%,1%,0%,3%,0%,0%,7%,0%,0%,3%,0%,0%,66%,77%,0%,16%,0%
Cn1ccc2ncnc(Oc3ccc(NC(=O)Nc4cccc(C(F)(F)F)c4)c(F)c3)c21,15%,88%,51%,29%,0%,0%,32%,36%,7%,18%,0%,23%,0%,0%,20%,0%,0%,0%,5%,5%
CS(=O)(=O)c1cccc(CNc2nc(Nc3ccc4c(c3)[C@@H]3C[C@@H]4CNC3=O)ncc2C(F)(F)F)c1,92.6%,97.9%,93.2%,66%,0%,0%,0%,0%,0%,0%,0%,0%,0%,0%,0%,37%,28%,22%,94.6%,0%
COc1cc(Nc2nccc(N3CCC(NC(=O)c4cccc(C#N)c4)C3)n2)cc(OC)c1OC (stereo not shown) [GSK1379751],75%,0%,0%,3%,0%,98.8%,0%,0%,0%,4%,50%,0%,0%,0%,14%,0%,0%,24%,26%,0%
O=C(Nc1ccccc1)c1cccc(Oc2ccc3nccn3n2)c1,1%,12%,0%,3%,5%,6%,0%,5%,2%,19%,0%,11%,0%,0%,0%,5%,7%,2%,0%,0%
CS(=O)c1ccc(-c2coc3ccc(-c4n[nH]c(=O)o4)cc23)cc1 (stereo not shown),21%,35%,3%,0%,14%,0%,8%,19%,0%,0%,12%,0%,0%,26%,13%,100%,5%,36%,10%,0%
CCOC(=O)N1CCC(n2cnc(-c3ccc(F)cc3)c2-c2ccnc(N)n2)CC1 [SB-219952],0%,60%,2%,0%,33%,28%,0%,0%,10%,15%,20%,7%,0%,24%,0%,99.8%,4%,0%,0%,0%
O=C(Nc1ccc(Oc2ccc3nc(NC(=O)C4CC4)cn3n2)c(F)c1)c1cccn(-c2ccccc2)c1=O,0%,99.9%,88%,62%,0%,19%,28%,31%,1%,16%,0%,18%,13%,30%,0%,0%,3%,0%,0%,3%
CCNCC(Cc1ccccc1)NC(=O)c1cc(Br)c(-c2ccnc3[nH]ccc23)s1.Cl.Cl (stereo not shown) [GSK1383280],39%,15%,14%,19%,0%,0%,0%,2%,0%,12%,89%,93.7%,81%,88%,42%,49%,45%,8%,60%,0%
